From PubChem BioAssay (EPA / NIEHS) come the findings set out here.

Records with an inconclusive call do not appear. The source made the active and inactive calls. Rule for the calls, unless noted: active = hit-call score of the fitted dose curve at least 0.9, where 1 is the maximum; inconclusive = response in the unintended direction; inactive = score below 0.9.

Assay [1] can be described thus: ACEA_AR_agonist_AUC_viability: ACEA Biosciences xCELLigence Real-Time Cell Analysis on Androgen Receptor Agonism for Viability (AID 2283775). Summed up:
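Real-time impedance tracking of 22Rv1 growth, readings every 5 min for 5 h then hourly; area-under-curve viability endpoint at 80 hours, relative to DMSO. Compounds at eight concentrations, 1:4 steps, top 100 uM, n = 2.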

Assay [2] can be described thus: ACEA_AR_antagonist_AUC_viability: ACEA Biosciences xCELLigence Real-Time Cell Analysis on Androgen Receptor Antagonism for Viability (AID 2283776).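 Note: 22Rv1 human prostate cancer cells growing on impedance electrode plates; hits lower the growth signal relative to DMSO meaning cytotoxicity.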 Summed up:
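Impedance read-out (RT-CES): area under growth curve at 80 h post-dose, loss of signal scored vs DMSO baseline. 22Rv1 cells; 8-pt 1:4 series, top 100 uM final, ≤0.5% DMSO; biological duplicate.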

The nature of assay [3]: ACEA_ER_AUC_viability: ACEA Biosciences xCELLigence Real-Time Cell Analysis on Estrogen Receptor Agonism for Viability (AID 2283782).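 Note: continuous compound exposure with impedance area under curve over 80 h; hit means loss of impedance signal meaning reduced cell growth or viability.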 A digest of the protocol: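 T-47D human breast cells in phenol red-free RPMI1640 with 10% charcoal-stripped FBS were dosed with an 8-point 1:4 dilution series from 100 uM top final concentration, in duplicate. Impedance-based growth was followed for 80 h; AUC analysed versus DMSO.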

Assay [4] addresses AR (gene 367) (UniProt P10275). Nature of the assay: ACEA_AR_antagonist_80hr: ACEA Biosciences xCELLigence Real-Time Cell Analysis on Androgen Receptor Antagonism for Proliferation (AID 2283787).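 Note: hits lower the impedance growth signal relative to DMSO.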 Summed up: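 Impedance readout (RT-CES), 80 h post-dose; loss-of-signal vs DMSO baseline. 22Rv1 cells in assay medium. Compounds: 8-pt 1:4 series, max 100 uM final, up to 0.5% DMSO; n = 2.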

A short description of assay [5]: CEETOX_H295R_MTT_cell_viability: Viability Assessment in the CeeTox HT-H295R MTT Assay (AID 2283718; active = hit-call score of the fitted dose curve at least 0.9, where 1 is the maximum; inactive = score below 0.9;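 for AC50: curve fitted both ways so AC50 may mark viability loss or gain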). Summed up: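 H295R cells prestimulated 48 h with 10 uM forskolin, then exposed 48 h to test chemical (0.1% DMSO final). Viability by MTT (0.5 mg/ml, 4 h, 37 C), absorbance 570/650 nm; percent change versus DMSO, bidirectional fit.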
Assay [6] addresses AR (gene 367) (UniProt P10275). Nature of the assay: ACEA_AR_agonist_80hr: ACEA Biosciences xCELLigence Real-Time Cell Analysis on Androgen Receptor Agonism for Proliferation (AID 2283783).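 Note: hits increase impedance growth signal above DMSO baseline.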 A digest of the protocol: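 22Rv1 human prostate cancer cells were seeded after preconditioning in assay medium and monitored overnight, then dosed in an eight-point 1:4 dilution series from 100 uM (≤0.5% DMSO). Impedance-based growth was read at 80 h, gain-of-signal versus DMSO.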

The nature of assay [7]: CCTE_Simmons_CellTiterGLO_HEK293T: Viability Assessment in CCTE's Assays for Thyroperoxidase (TPO) Inhibition, Simmons Lab (AID 2283665).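 Note: cells exposed to compound for 24 h before readout; actives reduce ATP signal below DMSO vehicle meaning cytotoxicity.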 Summed up: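 HEK293T, 10 000 cells/well, DMEM + 1% FBS; 8-pt titration 5 nM–87.5 uM [final], 0.5% DMSO; 24 hr, 37C, 5% CO2; CellTiter-Glo luminescence; n=3 biological replicates.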
For assay [8], the target named is Luciferin 4-monooxygenase (Photinus pyralis) (UniProt P08659). In words: CCTE_Simmons_QuantiLum_inhib_2: CCTE's Firefly Luciferase Inhibition Assay, Simmons Lab (AID 2283767).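 Note: potency for inhibitors that lower luciferase luminescence relative to DMSO.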 A digest of the protocol:
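Luminescence loss relative to DMSO vehicle defines inhibition; detection reagent containing 150 uM D-luciferin and 147 uM dATP (final, pH 7.8) is injected immediately before each read. Enzyme is preincubated with an 8-point titration (5 nM–87.5 uM final) for 30 min at 37C.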

Sequence of AR (gene 367) (P10275 whole entry, looked up): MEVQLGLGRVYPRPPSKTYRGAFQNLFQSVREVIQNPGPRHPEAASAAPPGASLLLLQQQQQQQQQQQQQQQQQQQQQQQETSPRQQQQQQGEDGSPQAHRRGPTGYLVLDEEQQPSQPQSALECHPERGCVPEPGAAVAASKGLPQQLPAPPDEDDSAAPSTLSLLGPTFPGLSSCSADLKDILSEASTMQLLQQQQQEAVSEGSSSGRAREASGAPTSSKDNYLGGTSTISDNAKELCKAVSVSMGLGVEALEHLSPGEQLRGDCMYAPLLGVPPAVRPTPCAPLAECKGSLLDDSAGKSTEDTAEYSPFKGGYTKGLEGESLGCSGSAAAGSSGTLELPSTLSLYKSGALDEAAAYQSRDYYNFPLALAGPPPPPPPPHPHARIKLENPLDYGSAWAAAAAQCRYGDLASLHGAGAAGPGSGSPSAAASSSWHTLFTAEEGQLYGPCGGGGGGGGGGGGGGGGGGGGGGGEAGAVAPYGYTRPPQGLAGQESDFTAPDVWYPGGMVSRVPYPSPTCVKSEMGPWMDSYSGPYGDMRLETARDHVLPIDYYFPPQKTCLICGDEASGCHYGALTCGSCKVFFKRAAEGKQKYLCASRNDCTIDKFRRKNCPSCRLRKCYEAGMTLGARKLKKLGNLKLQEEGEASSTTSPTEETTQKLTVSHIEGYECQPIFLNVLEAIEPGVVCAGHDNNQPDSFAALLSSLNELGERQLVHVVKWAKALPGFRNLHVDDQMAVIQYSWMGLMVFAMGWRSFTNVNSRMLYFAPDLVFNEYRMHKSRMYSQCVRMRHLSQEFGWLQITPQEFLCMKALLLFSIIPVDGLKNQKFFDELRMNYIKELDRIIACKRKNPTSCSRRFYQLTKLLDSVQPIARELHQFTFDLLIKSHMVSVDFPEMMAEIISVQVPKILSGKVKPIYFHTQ
Sequence of Luciferin 4-monooxygenase (Photinus pyralis) (P08659 whole entry, looked up): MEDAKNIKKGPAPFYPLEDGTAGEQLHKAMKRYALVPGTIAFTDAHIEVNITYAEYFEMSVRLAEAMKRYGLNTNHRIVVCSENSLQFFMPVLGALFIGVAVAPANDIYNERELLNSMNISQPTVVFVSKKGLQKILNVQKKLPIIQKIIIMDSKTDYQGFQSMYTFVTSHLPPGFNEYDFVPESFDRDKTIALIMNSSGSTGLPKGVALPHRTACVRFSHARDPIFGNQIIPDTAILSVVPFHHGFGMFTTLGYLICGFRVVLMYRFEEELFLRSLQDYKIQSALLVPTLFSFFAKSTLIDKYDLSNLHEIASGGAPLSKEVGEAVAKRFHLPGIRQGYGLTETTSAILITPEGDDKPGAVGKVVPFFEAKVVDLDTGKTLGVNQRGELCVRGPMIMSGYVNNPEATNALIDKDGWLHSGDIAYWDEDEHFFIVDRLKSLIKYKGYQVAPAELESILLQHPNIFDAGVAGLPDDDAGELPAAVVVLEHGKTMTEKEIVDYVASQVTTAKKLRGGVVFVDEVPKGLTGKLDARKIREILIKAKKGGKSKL

As to `CCCCCCOC(=O)c1ccccc1O`, the compound was classed as inactive in assay [1], in assay [2], in assay [3] and in assay [4].
As for `CC(=O)Nc1ccc(N=Nc2cc(C)ccc2O)cc1`, the compound was classed as inactive in assay [5] and in assay [3].
Take `O=C(OCCOCCOCCOC(=O)c1ccccc1)c1ccccc1`: in assay [2], the AC50 is 0.195 µM (active). Besides, the compound was called inactive in assay [3].
As for `CCCCCCS`, the result in assay [5] was inactive. In addition, the AC50 in assay [3] was 50 µM (active).
On to `O=C(O)C(F)(F)C(F)(F)C(F)(F)F`, for which the result in assay [3] was inactive.
As to `CC/C=C\CCOC(C)=O`, the outcome in assay [1], in assay [2] and in assay [3] was inactive.
Take `FC(F)(F)C(F)(F)C(F)(F)C(F)(F)C(F)(F)C(F)(F)C(F)(F)C(F)(F)CCS`: the result in assay [3] was inactive.
`CCCCCCCOC(=O)c1ccccc1C(=O)OCCCCCCC`: the call in assay [5] and in assay [3] was inactive.
As to `FC(F)(F)C(F)(F)CNCC(F)(F)C(F)(F)F`, the call in assay [3] was inactive.
Take `OC[C@@H](O)[C@@H](O)[C@H](O)[C@@H](O)CO`: the outcome in assay [1], in assay [2] and in assay [3] was inactive.
`Nc1ccc(Oc2cccc(Oc3ccc(N)cc3)c2)cc1`: the outcome in assay [5] was inactive. For the same compound, the concentration at half-maximal activity (AC50) in assay [3] was 64.2 µM (active).
Regarding `FC(F)(F)C(F)(F)C(F)(F)C(F)(F)C(F)(F)CCI`, the compound was classed as inactive in assay [3].
Consider `COC(=O)C1CCC(C(=O)OC)CC1` (stereo not given), for which the call in assay [5], in assay [1], in assay [2] and in assay [3] was inactive.
With `CC(CCl)OP(=O)(OC(C)CCl)OC(C)CCl` (stereo not given), the result in assay [1] and in assay [2] was inactive.
`CCCCCCOC(=O)c1ccccc1`: in assay [1], the call was inactive.
On to `CC(C)c1ccccc1N`, for which the AC50 in assay [3] is 50 µM (active).
Take `CNC(=S)NC`: the compound was classed as inactive in assay [1], in assay [2], in assay [6] and in assay [4].
For `C1COCCN1`, the outcome in assay [1], in assay [2] and in assay [3] was inactive.
Take `[Co]`: the outcome in assay [1] and in assay [3] was inactive.
For the compound `Cc1cc(C)cc(O)c1`, the result in assay [2] was inactive.
Turning to `c1ccc(B(c2ccccc2)c2ccccc2)cc1`, the AC50 is 90.1 µM (active) in assay [7], 50 µM (active) in assay [5] and 53.8 µM (active) in assay [8]. Moreover, the result in assay [1] and in assay [2] was inactive.
With `CN(C)Cc1ccccc1O`, the call in assay [2], in assay [6] and in assay [4] was inactive.
